Compound activity: PubChem, National Center for Advancing Translational Sciences (NCATS)
A selection: hits, their analogues and other compounds. The true share with any hit is near 4.2%.
SW480 rereplic – DNA re-replication induction in SW480 cells. SW480 DNA re-replication, Hoechst DNA content imaging, 48 h. Potency, µM (top dose mostly 46.1 µM), for the others: top-dose re-replication activation, most hits filed as activators. hit rate 1.8% among 340,000; also: % of control where 0% means no effect; nearly all actives have a fitted effect of over 55% in size
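Compounds, transferred as 23 nL by pin tool, were incubated with cells for 48 hr; DNA content per nucleus was then quantified by Hoechst staining and fluorescence plate imaging.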
MCF10A rerep – induces DNA re-replication in MCF 10a normal breast cells | Potency, µM (doses to about 46.1 µM), without a hit: at the highest dose activity, positive = re-replication, hits mostly activators | MCF 10A DNA re-replication, Hoechst nuclear intensity, 48 h | hit rate 2.9% among 350,000; also: % of control where 0% means no effect; nearly all actives have a fitted effect of over 50% in size
Mito fusion act – inhibitors of mitochondrial division or activators of mitochondrial fusion | S. cerevisiae fusion-defective mutant growth rescue, CellTiterGlo 48 h | Potency, µM (highest dose often 46.1 µM), inactives show at the top dose growth rescue (activation), hits mostly activators | hit rate 0.23% among 320,000 | AID 485298; also: % of control where 0% means no effect; nearly all actives have a fitted effect of over 45% in size
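Temperature-sensitive fusion-defective S. cerevisiae (e.g. fzo1-1, mgm1-5) were grown with compound in YPEG medium (3% ethanol, 3% glycerol) for 48 hours at 37C. Growth rescue was measured as viability by CellTiterGlo luminescence after 10 minutes at ambient.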
Integrin act MD – activates integrin-mediated alleviation for muscular dystrophy. alpha7betagal myoblasts, beta-gal FDG fluorescence, 48 h. hit rate 0.064% among 350,000. Potency, µM (titrated, usually from 38.3 µM), for the others: top-dose activation, most hits filed as activators;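 also: 100% = response of the positive control SU9516; nearly all actives have a fitted effect of over 60% in size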
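alpha7betagal+/- myoblasts (passage 13, 250/well) treated 48 h at 37C with compounds at 1:260 dilution of DMSO stock. Lysed, then beta-galactosidase activity read as FDG fluorescence (ex 480/em 540) after 30 min, with pre-read for autofluorescence.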
A-T KAP1 phos – potential ataxia-telangiectasia treatments restoring KAP-1 phosphorylation. Potency, µM (series often up to 57.5 µM), for the others: top-dose activation, most hits filed as activators. AID 485349. hit rate 0.19% among 320,000. F2112 A-T fibroblasts, KAP-1 phosphorylation AlphaLISA; neocarzinostatin DNA damage 30 min before lysis; also: % of control where 0% means no effect; nearly all actives have a fitted effect of over 45% in size
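hTERT-immortalized A-T patient fibroblasts (F2112), 500 cells/well in OPTI-MEM, 1% FBS, got compounds for 60 min, then NCS for 30 min at 37C. Lysates were then assayed for phospho-KAP-1 by AlphaLISA (anti-pKAP1 donor, anti-KAP1 acceptor beads), 6 hr at 25C.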
An asterisk follows results filed as active; [ ] = another dose, or the depositor's remark. Calls follow the shape of the dose curve; as a rule, active = well fitted activation curve with a large enough effect; inconclusive = small, poorly fitted or top-dose-only effect; inactive = no such curve, though single readings can be large or run the other way. Potency is read from the fitted curve at half-maximal effect.

`COc1ncnc2c1ncn2CCCN(C)CCc1ccccn1` gave Integrin act MD 13%.
For CN1C(=O)/C(=C/c2ccccc2Cl)Sc2ccc(C(=O)NCc3cccnc3)cc21 the results were SW480 rereplic -5%, MCF10A rerep 21µM*, Mito fusion act -3%, Integrin act MD 9% and A-T KAP1 phos -2%.
Screening O=S(=O)(c1c(F)cccc1F)N(CCc1ccc(F)cc1)C[C@@H](O)COCc1ccccc1 returned SW480 rereplic 1%, MCF10A rerep inconclusive and Integrin act MD 9%.
Screening CC(=O)Nc1ccc(N=Nc2ccccc2)cc1 returned SW480 rereplic inconclusive, MCF10A rerep -6%, Mito fusion act 19%, Integrin act MD 10% and A-T KAP1 phos -1%.
For O=C(O)CCN1C(=O)c2ccc(NC(=O)C(c3ccccc3)c3ccccc3)cc2C1=O the results were SW480 rereplic 8%, MCF10A rerep -3%, Mito fusion act 4%, Integrin act MD -1% and A-T KAP1 phos -23%.
Cc1cc(N2CCN(c3ccc(F)cc3)CC2)nc(-c2ccccc2)n1 was read as SW480 rereplic -6%, MCF10A rerep inconclusive, Mito fusion act 20%, Integrin act MD 23% and A-T KAP1 phos 1%.
`O=c1cc(N2CCN(Cc3ccccc3)CC2)[nH]c(=O)n1Cc1ccc(F)cc1` gave SW480 rereplic 1%, MCF10A rerep -3%, Mito fusion act -1%, Integrin act MD 5% and A-T KAP1 phos 4%.
For Cc1ccc(NC(=O)Cn2ncc(Cl)c(Cl)c2=O)cc1S(=O)(=O)N1CCCCC1 the results were SW480 rereplic 8.2µM*, MCF10A rerep 4.1µM*, Mito fusion act -3%, Integrin act MD -74% and A-T KAP1 phos -9%.
CCCCC(CC)C(=O)Oc1ccc(O)c(C(C)(C)C)c1 (stereo not drawn) was read as SW480 rereplic 9%, MCF10A rerep 4.1µM*, Mito fusion act inconclusive, Integrin act MD -51% and A-T KAP1 phos inconclusive.
Screening COc1cccc(/C=N/Nc2cc(Cl)nc(C)n2)c1O returned SW480 rereplic 0.29µM*, MCF10A rerep 7.3µM*, Mito fusion act -4%, Integrin act MD -1% and A-T KAP1 phos 4%.
Cc1cc(N2CCC(C)CC2)c(F)cc1[N+](=O)[O-] was read as SW480 rereplic -9%, MCF10A rerep -1%, Mito fusion act -2%, Integrin act MD -3%[7.66 µM] and A-T KAP1 phos -3%.
Screening O=Cc1cn(-c2ccccc2)nc1-c1cc2c(ccc3ccccc32)oc1=O returned SW480 rereplic 2%, MCF10A rerep 2.9µM*, Mito fusion act 2% and Integrin act MD 7%.
Cc1cc(NC2=CC(=O)C(=O)c3ccccc32)no1 was read as SW480 rereplic inconclusive, MCF10A rerep 13µM* and Integrin act MD -48%.
`CCC1(c2ccccc2)NC(=O)N(CC(=O)Nc2ccc(N3CCOCC3)cc2)C1=O` (stereo not drawn) gave SW480 rereplic 7%, MCF10A rerep 5%, Integrin act MD -4% and A-T KAP1 phos 2%.
CCOC(=O)c1c(C)nc(C)c(C(=O)OCC)c1-c1ccc(O)c(OC)c1 was read as SW480 rereplic 3.7µM*, MCF10A rerep inconclusive, Mito fusion act -7%, Integrin act MD 6% and A-T KAP1 phos -1%.
Screening Cc1ccc(N2/C(=N/c3nc(C)cc(C)n3)NC(=O)CC2C(=O)O)cc1 (stereo not drawn) returned SW480 rereplic 14%, MCF10A rerep 18µM*, Mito fusion act -2%, Integrin act MD 7% and A-T KAP1 phos -5%.
C=CCOc1c(OC)cc(/C=N/Nc2cccc(C(=O)O)c2)c(Br)c1Br was read as SW480 rereplic 2.1µM*, MCF10A rerep 21µM*, Mito fusion act 20%, Integrin act MD 0% and A-T KAP1 phos 9%.
Screening CN1CCC(Oc2ccc(Sc3ccccc3)cc2)CC1 returned SW480 rereplic 11%, MCF10A rerep 31%, Mito fusion act -18%, Integrin act MD -46% and A-T KAP1 phos -12%.
Screening CC(C)c1nc(SCC(=O)Nc2cccc3ccccc23)n[nH]1 returned SW480 rereplic -3%, MCF10A rerep -1%, Integrin act MD -2% and A-T KAP1 phos 2%.
`CCCCN1CC(COCc2ccccc2)Oc2cccc(OCc3ccc(OC)cc3)c2S1(=O)=O` (stereo not drawn) gave Integrin act MD -19%.
Cc1cccc(/C=N/NC(=O)Cn2nnnc2N)n1 was read as SW480 rereplic -5%, MCF10A rerep 0%, Mito fusion act 2%, Integrin act MD 14% and A-T KAP1 phos 3%.
`CCNC(=S)N(Cc1cc2c(C)ccc(C)c2[nH]c1=O)C1CCCC1` gave SW480 rereplic 3.7µM*, MCF10A rerep inconclusive, Mito fusion act inconclusive, Integrin act MD -1% and A-T KAP1 phos 11%.
Screening Cc1ccnc(NC2(C(F)(F)F)N=C3SCCN3C2=O)c1 (stereo not drawn) returned SW480 rereplic -2%, MCF10A rerep -10%, Mito fusion act 1%, Integrin act MD 12% and A-T KAP1 phos -1%.
COc1ccc(C(=O)Nc2cc(OC)c(Cl)cc2OC)cc1 was read as SW480 rereplic 3%, MCF10A rerep 3%, Mito fusion act 9%, Integrin act MD -13% and A-T KAP1 phos -2%.
For CC(C)CN(CC(C)C)C(=O)CN1C(=O)NC2(CCCc3ccccc32)C1=O (stereo not drawn) the results were SW480 rereplic -1%, MCF10A rerep -3%, Mito fusion act 18%, Integrin act MD -14% and A-T KAP1 phos -4%.
Screening O=c1[nH]cnc2c1sc1nc(C(F)F)cc(-c3ccccc3)c12 returned SW480 rereplic inconclusive, MCF10A rerep 0%, Mito fusion act 2%, Integrin act MD 2% and A-T KAP1 phos 0%.
`Cc1cc(C)c(COc2ccc(/C=N/n3c(C)n[nH]c3=S)cc2)c(C)c1` gave SW480 rereplic -80%, MCF10A rerep 13µM*, Mito fusion act 3%, Integrin act MD 14% and A-T KAP1 phos -6%.
For O=C(c1ccccc1)c1nn(-c2ccccc2)c2nnc(Cc3ccccc3)c(=O)n12 the results were SW480 rereplic 18µM*, MCF10A rerep 23µM*, Mito fusion act inconclusive, Integrin act MD -3%[7.66 µM] and A-T KAP1 phos -2%.
Screening O=C1OCC/C1=C\c1ccc2c(c1)OCO2 returned SW480 rereplic 10%, MCF10A rerep 8%, Mito fusion act 7%, Integrin act MD 4% and A-T KAP1 phos -8%.
Screening Fc1ccc(-c2nnc(-c3ccc4ccccc4c3)o2)cc1 returned SW480 rereplic 0%, MCF10A rerep 7% and Integrin act MD -4%.
`Cc1ccc(S(=O)(=O)NC(=NC(C)C(=O)O)c2ccccc2)cc1` (stereo not drawn) gave SW480 rereplic -2%[9.22 µM], MCF10A rerep -5%, Mito fusion act 0%, Integrin act MD 3% and A-T KAP1 phos -1%.
For O=c1/c(=C\c2ccc(O)cc2)sc2n1C(c1ccccc1)C(c1ccccc1)=NN=2 (stereo not drawn) the results were SW480 rereplic inconclusive, MCF10A rerep 7.3µM*, Mito fusion act 24%, Integrin act MD -28% and A-T KAP1 phos -3%.
